Screening data (PubChem BioAssay)
HTT aggregate – qHTS Multiplex Assay to Identify Dual Action Probes in a Cell Model of Huntington: Aggregate Formation (GFP); PC12 HttQ103-GFP aggregates, Acumen cytometry, 40 h; Potency, µM (series often up to 46.1 µM), most hits filed as inhibitors; hit rate 1.1% among 220,000; note: nearly all actives have a fitted effect of over 60% in size
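Aggregates are detected as GFP objects 1–25 µm with signal 6 STDEV over background in lysates of induced PC12 cells. These carry Huntingtin exon 1 with 103 glutamines fused to GFP under an ecdysone promoter; compounds titrated.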
PNC assembly inh – High Content Assay for Compounds that inhibit the Assembly of the Perinucleolar Compartment | AID 2417, 2010 | hit rate 3.1% among 140,000 | activity change (PNC), negative = inhibition, % at 10 µM | PC3M PTB-GFP, PNC prevalence imaging, 16 h; active compounds read low;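 active = readout at or below -70, meaning at least 70% loss of cells showing the perinucleolar compartment, a nuclear body marking cancer cells; inconclusive = readout between -30 and a set limit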
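Compounds are pinned in duplicate onto adhered PC3M cells stably expressing GFP-tagged PTB and incubated 16 h at 37 C. Cells are then fixed, nuclei stained with Hoechst, and PNC-positive cells counted.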
HTT ATP protect – qHTS Multiplex Assay to Identify Dual Action Probes in a Cell Model of Huntington: Cytoprotection (ATP); PC12 HTT-Q103 induced, cytoprotection, ATP luminescence, 40 h; Potency, µM (doses to about 56.4 µM), hits mostly activators; hit rate 0.14% among 230,000; note: nearly all actives have a fitted effect of over 45% in size
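Cells were plated at 1500 per well in phenol red-free DMEM with 5% equine and 5% calf serum. Tebufenozide (100 nM final) and compounds were added, then ATPlite reagent, and luminescence was read.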
CBFb-RUNX1 inh – qHTS Assay for Compounds Blocking the Interaction Between CBF-beta and RUNX1 for the Treatment of Acute Myeloid Leukemia; Runt-related transcription factor 1 (Homo sapiens) + Core-binding factor subunit beta …; AlphaScreen CBFb-His/RUNX1-biotin binding, biochemical; Potency, µM (titrated, usually from 59.8 µM), usual class: inhibitors; 230,000 tested, under 10 active; AID 1477, 2009
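Bead-based AlphaScreen assay; binding partners His-tagged CBF-beta and biotinylated RUNX1 at 30 nM each. Compound exposure 15 min after a 20-min protein preincubation; bead step 90 min; all steps at room temperature.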
HPGD block – qHTS Assay for Inhibitors of HPGD (15-Hydroxyprostaglandin Dehydrogenase) | purified HPGD, NADH fluorescence kinetic, PGE2 substrate | hit rate 4.3% among 150,000 | Potency, µM, actives largely listed as inhibitors | 15-hydroxyprostaglandin dehydrogenase [NAD(+)] (Homo sapiens), P15428 | AID 894, 2007; active = well fitted inhibition curve with a large enough effect, not every such curve was filed as active; inconclusive = small, poorly fitted or top-dose-only effect, or another doubt; inactive = no such curve, though single readings can be large or run the other way
Target sequence (P15428 whole entry, looked up): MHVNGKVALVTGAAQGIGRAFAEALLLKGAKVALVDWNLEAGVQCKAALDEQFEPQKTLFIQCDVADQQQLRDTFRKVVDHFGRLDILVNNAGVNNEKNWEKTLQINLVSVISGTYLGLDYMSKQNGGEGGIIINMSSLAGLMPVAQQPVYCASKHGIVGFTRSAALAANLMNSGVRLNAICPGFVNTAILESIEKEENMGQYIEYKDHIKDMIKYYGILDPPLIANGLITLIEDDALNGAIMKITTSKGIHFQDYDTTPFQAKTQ
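20 nM HPGD preincubated 15 min at room temperature with compound in 50 mM Tris-HCl pH 8, 0.01% Tween 20. Started with 1 mM NAD+ and 30 uM prostaglandin E2; NADH fluorescence (360/450 nm) read 5 times over 30-s intervals, last minus first.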
ALDH1A1 inh – qHTS Assay for Inhibitors of Aldehyde Dehydrogenase 1 (ALDH1A1). Purified ALDH1A1, NADH fluorescence, propionaldehyde substrate. Aldehyde dehydrogenase 1A1 (Homo sapiens), P00352. Potency, µM (titrated, usually from 75.3 µM), most hits filed as inhibitors. hit rate 7.3% among 220,000; active = well fitted inhibition curve with a large enough effect, not every such curve was filed as active; inconclusive = small, poorly fitted or top-dose-only effect, or another doubt; inactive = no such curve, though single readings can be large or run the other way
Target sequence (P00352 whole entry, looked up): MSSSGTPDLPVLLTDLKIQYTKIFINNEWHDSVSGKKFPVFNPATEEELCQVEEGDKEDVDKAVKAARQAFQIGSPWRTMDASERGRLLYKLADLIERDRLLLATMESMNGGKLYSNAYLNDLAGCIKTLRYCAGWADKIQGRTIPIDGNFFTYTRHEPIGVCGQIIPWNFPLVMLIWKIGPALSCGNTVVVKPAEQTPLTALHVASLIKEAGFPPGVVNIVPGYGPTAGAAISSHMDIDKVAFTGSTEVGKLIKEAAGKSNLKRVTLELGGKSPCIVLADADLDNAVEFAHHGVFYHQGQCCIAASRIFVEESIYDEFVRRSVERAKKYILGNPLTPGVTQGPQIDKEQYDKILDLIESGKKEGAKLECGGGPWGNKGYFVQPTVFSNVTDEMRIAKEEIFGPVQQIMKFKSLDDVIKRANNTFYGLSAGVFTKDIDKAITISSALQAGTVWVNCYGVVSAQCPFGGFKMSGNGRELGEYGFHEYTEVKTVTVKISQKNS
Of the large screens only hits and unclear results are named; the others gave an inactive call. A selection: hits, their analogues and other compounds. The true share with any hit is near 11%. Unless noted, calls come from the whole dose curve; as a rule, active = well fitted curve in the direction sought with a large enough effect; inconclusive = small, poorly fitted or top-dose-only effect, or another doubt; inactive = no such curve, though single readings can be large; an effect the other way counts as inactive or inconclusive.

CC(C)(C)NS(=O)(=O)c1ccc(CCC(=O)N2CCCCC2)cc1	ALDH1A1 inh inconclusive
CCCCCCCCCCCCC/C=C\[C@H](O)[C@H](N)CO	none (no result: HTT aggregate, PNC assembly inh, CBFb-RUNX1 inh, HPGD block, ALDH1A1 inh)
Brc1ccc2nc(-c3cccs3)c(NCC3CCCO3)n2c1 (stereo not drawn)	CBFb-RUNX1 inh inconclusive, ALDH1A1 inh 7.94µM (no result: PNC assembly inh, HPGD block)
O=C1C2C3C=CC(C4CC34)C2C(=O)N1/N=C/c1ccc(-c2ccc([N+](=O)[O-])cc2)o1 (stereo not drawn)	none (no result: PNC assembly inh, HPGD block)
O=C1c2ccccc2C(Cc2ccnc(F)c2)(Cc2ccnc(F)c2)c2ccccc21	none (no result: HTT aggregate, PNC assembly inh)
O=C(NNC(=S)NC(=O)C12CC3CC(CC(C3)C1)C2)c1ccncc1	HTT aggregate 3.16µM
O=C1CC(C(=O)Nc2ccc(Cl)cc2[N+](=O)[O-])C2(CCCCC2)O1 (stereo not drawn)	PNC assembly inh -84.2
CCc1nc(NCCCCCO)c2nnn(Cc3ccccc3F)c2n1	ALDH1A1 inh 1.4µM
COC(=O)C1=CO[C@@H](C)[C@H]2CN3CCc4c([nH]c5ccccc45)[C@@H]3C[C@H]12	none (no result: HTT aggregate, PNC assembly inh)
COc1ccc(S(=O)(=O)NCc2ccccn2)cc1	none
CCN(/C=N/c1sc2c(c1C#N)CCCCC2)CC	ALDH1A1 inh inconclusive
Cc1ccc(-n2nnc3c(=O)n(Cc4cc(C)ccc4C)cnc32)cc1	none
COc1ccc(NC(=O)N(C2CCCCC2)C(C)c2cccnc2)c(OC)c1 (stereo not drawn)	PNC assembly inh -84.9
COc1cc(/C=C(\C#N)C(=O)NC2CCCCC2)ccc1OCc1ccc(C(=O)O)cc1	ALDH1A1 inh 14µM (no result: PNC assembly inh, HPGD block)
CCCCCCCCCCCCCCCCC(C(=O)O)C(O)(CC(=O)O)C(=O)O (stereo not drawn)	none (no result: PNC assembly inh, CBFb-RUNX1 inh, HPGD block, ALDH1A1 inh)
COc1ccc(N2C(=O)[C@@H]3[C@H](C2=O)[C@H]2c4ccccc4C=CN2[C@@H]3C(C)=O)cc1	HPGD block inconclusive, ALDH1A1 inh 32µM (no result: HTT ATP protect)
CCOc1ccc(Oc2c(/C=N/NC(=O)COc3ccccc3OC)c(C)nn2-c2ccccc2)cc1	PNC assembly inh inconclusive, ALDH1A1 inh inconclusive
Oc1ccc(N2CCN(c3ncnc4sc5c(c34)CCC5)CC2)cc1	HTT aggregate 11µM, PNC assembly inh inconclusive, ALDH1A1 inh inconclusive
COc1ccc(N=c2oc3c(OC)cccc3cc2C(=O)NCc2ccco2)cc1OC	HTT aggregate inconclusive, ALDH1A1 inh 0.35µM
CC(C)c1onc(C(=O)N2CCC(C(N)=O)CC2)c1[N+](=O)[O-]	none (no result: PNC assembly inh, HPGD block, ALDH1A1 inh)
COC(=O)c1ccc(CSc2nc3ccccc3c(=O)n2-c2ccccc2)o1	HTT aggregate inconclusive, ALDH1A1 inh 25µM
COc1ccc(-c2nc3cnc(N4CCNCC4)nc3n(CCC#N)c2=O)cc1	ALDH1A1 inh inconclusive (no result: HTT aggregate, PNC assembly inh, CBFb-RUNX1 inh)
Cc1cc(/C=C2/NC(=O)N(Cc3ccccc3F)C2=O)c(C)n1C	PNC assembly inh inconclusive, ALDH1A1 inh 1.1µM (no result: HTT ATP protect)
CCOc1cccc2cc(C(=O)N3CCc4ccccc4C3)c(=O)oc12	HPGD block 4.47µM
Cc1ccc(S(=O)(=O)NCCSc2ncccn2)cc1	none (no result: PNC assembly inh, HPGD block)
O=C(C(Sc1ccccc1)c1ccccc1)N1CCN(c2ccccc2F)CC1 (stereo not drawn)	HTT aggregate 10µM, ALDH1A1 inh inconclusive
c1ccc(C2=NN[C@@H]3c4ccccc4-c4ccccc4N3C2)cc1	HTT ATP protect inconclusive, ALDH1A1 inh inconclusive (no result: HTT aggregate, PNC assembly inh, CBFb-RUNX1 inh)
CC(C)C(NS(=O)(=O)c1ccc2c(c1)OCCO2)C(=O)NCCc1ccccn1 (stereo not drawn)	none
C/C(=N\OCC(=O)Nc1ccc2c(c1)OCCO2)c1ccc2c(c1)OCCO2	HTT aggregate 28µM, PNC assembly inh inconclusive (no result: HPGD block)
Cc1cnn(CCC(=O)NNC(=S)Nc2cccc(Cl)c2)c1	ALDH1A1 inh inconclusive
CCCCC(=O)OCC(=O)c1[nH]c(C)c(C(=O)OCC)c1C	none
O=C1CCC=C1C(O)c1ccc2c(c1)OCO2 (stereo not drawn)	none (no result: HTT aggregate, PNC assembly inh)
Cn1c(=O)c2cc(S(=O)(=O)N3CCC(c4ccccc4)CC3)ccc2n(C)c1=O	none
Cc1ccc(-n2c(-c3ccco3)n[nH]c2=S)cc1	none (no result: PNC assembly inh, HPGD block)
Cc1ccc(NC(=S)NNC(=O)c2ccccc2OC(F)F)cc1	HTT aggregate inconclusive, PNC assembly inh inconclusive, ALDH1A1 inh inconclusive
C=CCn1c(SC2CCOC2=O)nc2sc(C)c(C)c2c1=O (stereo not drawn)	PNC assembly inh -80
Cc1ccc(C2CC2C(=O)NNC(=S)Nc2cccc(C)c2)cc1 (stereo not drawn)	PNC assembly inh inconclusive, ALDH1A1 inh 17.8µM
Cc1ccc(NCCC(=O)c2ccc(Br)cc2)cc1	ALDH1A1 inh 0.79µM
Cc1ccccc1Oc1cccc(C(=O)/C(C#N)=C/N(C)C)c1	HPGD block inconclusive
Cc1cc(C)n(-c2nc3ccccc3nc2N2CCN(S(=O)(=O)c3ccc4ccccc4c3)CC2)n1	HPGD block inconclusive, ALDH1A1 inh inconclusive
CCN1CCN(CCNC(=O)C2CCCN(Cc3nc(-c4cccc(Cl)c4)oc3C)C2)CC1 (stereo not drawn)	HTT aggregate inconclusive
Cc1cc(Cl)ccc1NC(=O)CCC(=O)O	PNC assembly inh -84 (no result: HTT ATP protect)
CCCn1nc2cc(C(=O)NCC34CC5CC(CC(C5)C3)C4)ccc2c1OCC	HTT aggregate 32µM, HPGD block inconclusive, ALDH1A1 inh inconclusive
Cc1cccc(C)c1-n1c(C)cc(/C=N/NC(=O)c2ccncc2)c1C	HTT aggregate inconclusive, PNC assembly inh inconclusive, ALDH1A1 inh 28µM
COc1ccc2[nH]c(=O)c(CN(C(=O)c3ccccn3)c3ccccc3)cc2c1	PNC assembly inh -92, HPGD block inconclusive, ALDH1A1 inh inconclusive
COc1ccc(OC)c(N=c2oc3c(OC)cccc3cc2C(=O)NCc2ccco2)c1	none
CCOc1cccc2cc(C(=O)Nc3ccccc3-c3ccccc3)c(=O)oc12	ALDH1A1 inh 0.141µM
N#CCSc1nc2ccccc2c(=O)n1CCCC(=O)NCC1CCCO1 (stereo not drawn)	ALDH1A1 inh 28µM (no result: PNC assembly inh, HPGD block)
O=C(/C=C/c1c(Cl)cccc1Cl)N1CCN(c2ncccn2)CC1	HPGD block inconclusive, ALDH1A1 inh inconclusive
N#Cc1cc([N+](=O)[O-])c(-n2nnc3ccccc32)c([N+](=O)[O-])c1	HPGD block 28µM
CC1(C)CC(CCC(=O)NC(=S)Nc2ccccc2Cl)C(=O)O1 (stereo not drawn)	ALDH1A1 inh 13µM (no result: PNC assembly inh, HPGD block)
CCC1CCCCN1C(=O)CSc1nc2ccsc2c(=O)n1Cc1ccccc1 (stereo not drawn)	HTT aggregate 16µM, ALDH1A1 inh inconclusive
CC(C)(C)c1ccc(C(=O)N2CCC(C(=O)NCCC3=CCCCC3)CC2)cc1	ALDH1A1 inh 10µM
